From PubChem BioAssay (NCI)
This is part of a sample that, as a whole, favours compounds with a hit. Of some 79,000 tested, about 15% had one in any assay. The source made the active and inactive calls. No stated cut-off is given here; in the data, active means growth inhibition above about 70%; inactive means the rest.

Key:
[1] = NCI Yeast Anticancer Drug Screen. Data for the rad50 strain (AID 155);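 further: 0% = growth of vehicle-only cultures of the same strain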; settings: S. cerevisiae rad50 strain growth inhibition; at 50.0 µM; stronger effect = higher value
Outline: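 Inhibition values express reduced yeast growth in compound-treated cultures relative to vehicle-treated controls.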

[2] = NCI Yeast Anticancer Drug Screen. Data for the mec2-1 strain (AID 157); settings: S. cerevisiae mec2-1 strain, at 50.0 µM, stronger effect = higher value
Outline: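 Cells of the genetically defined mec2-1 yeast strain are incubated with test compound. Inhibition of growth is calculated against vehicle-treated controls.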

[3] = NCI Yeast Anticancer Drug Screen. Data for the sgs1 mgt1 strain (AID 161);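 further: 0% = growth of cultures given vehicle only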; settings: S. cerevisiae sgs1 mgt1 strain, at 50.0 µM, stronger effect = higher value
Outline: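 Read-out: growth inhibition vs vehicle controls. Cells: mutant yeast strain deficient in DNA damage repair.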

[4] = NCI Yeast Anticancer Drug Screen. Data for the cln2 rad14 strain (AID 165);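 further: 0% = growth equal to vehicle treated cultures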; settings: S. cerevisiae cln2 rad14 strain, at 50.0 µM, stronger effect = higher value
Outline: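 The screen exposed genetically defined yeast (cln2 rad14) to test compounds and scored growth inhibition relative to vehicle-treated controls.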

[5] = NCI Yeast Anticancer Drug Screen. Data for the bub3 strain (AID 167); settings: S. cerevisiae bub3 mutant strain, at 50.0 µM, stronger effect = higher value
Outline: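 Steps: expose the mutant yeast strain to compound; grow alongside vehicle-treated cultures; measure growth; express inhibition against the vehicle cultures.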

[6] = NCI Yeast Anticancer Drug Screen. Data for the mlh1 rad18 strain (AID 175); settings: S. cerevisiae mlh1 rad18 strain growth inhibition; at 50.0 µM; stronger effect = higher value
Outline: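 Compound-treated yeast growth, normalised to vehicle controls. Strain bears defined DNA repair mutations.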

| Compound | growth inhibition [1] | growth inhibition [2] | growth inhibition [3] | growth inhibition [4] | growth inhibition [5] | growth inhibition [6] |
| --- | --- | --- | --- | --- | --- | --- |
| CC(C#N)c1cn(S(=O)(=O)c2ccccc2)c2ccccc12 (stereo not given) | 30.6% (inactive) | 3.4% (inactive) | -5.4% (inactive) | 9.75% (inactive) | 52.7% (inactive) | 37% (inactive) |
| Cc1cc(=O)[nH]c(NNC(C#N)c2ccccc2O)n1 (stereo not given) | -19.3% (inactive) | -27.9% (inactive) | -22.1% (inactive) | -12% (inactive) | 1.5% (inactive) | -34.8% (inactive) |
| Nc1ccccc1SC1CC(=O)N(c2ccc(I)cc2)C1=O (stereo not given) | -6.8% (inactive) | -15.7% (inactive) | -7.5% (inactive) | 13.8% (inactive) | 9.55% (inactive) | 2.35% (inactive) |
| CN(C)/N=C1/CCCCC1C(O)(c1ccccc1)c1ccccc1 (stereo not given) | -20.7% (inactive) | -19.8% (inactive) | -15.4% (inactive) | -73.3% (inactive) | -58.8% (inactive) | -10.7% (inactive) |
| C/C=C/C(=O)OCCCCCCCCCCCC | -41.1% (inactive) | -39% (inactive) | -18.8% (inactive) | -16.8% (inactive) | -15.6% (inactive) | -39.8% (inactive) |
| O=S(=O)(O)CCCC1S(=O)(=O)OCCOS1(=O)=O | -55.1% (inactive) | -21.8% (inactive) | -8.4% (inactive) | -16.4% (inactive) | -1.3% (inactive) | -25.8% (inactive) |
| COC(=O)c1nc(N)nc(C(=O)OC)c1C(=O)c1ccc(F)cc1 | 8.55% (inactive) | -1% (inactive) | -12.3% (inactive) | 5.35% (inactive) | 9.4% (inactive) | 20.6% (inactive) |
| CCN(CC)c1ccc2c(c1)Cc1ccccc1-2 | 25.8% (inactive) | 1.15% (inactive) | 9.2% (inactive) | 4.4% (inactive) | -18.9% (inactive) | -5.65% (inactive) |
| O=C(O)C1CSCN1 (stereo not given) | -3.85% (inactive) | -22.9% (inactive) | -3.2% (inactive) | 1.1% (inactive) | 1% (inactive) | 18.3% (inactive) |
| CCCCCCCCCCO | -1.6% (inactive) | 4.6% (inactive) | -5.15% (inactive) | 5.45% (inactive) | 3.2% (inactive) | -1.6% (inactive) |
| CC(C)CC(NC(=O)C(C)NC(=O)C(NC(=O)OCc1ccccc1)C(C)O)C(=O)NC(CC(C)C)C(=O)NCC(=O)NN (stereo not given) | 12.1% (inactive) | 1.9% (inactive) | 0.05% (inactive) | -0.3% (inactive) | -5.1% (inactive) | -15.6% (inactive) |
| CCOC(=O)Nc1ccc([N+](=O)[O-])c2c1C(=O)c1ccccc1-2 | -9.55% (inactive) | 2.9% (inactive) | -8.6% (inactive) | -10.7% (inactive) | -21.6% (inactive) | -19.5% (inactive) |
| COC(=O)Nc1cc2c3c(c1)CCCN3CCC2 | -6.35% (inactive) | -4.05% (inactive) | -2.2% (inactive) | -10.2% (inactive) | 10.1% (inactive) | 1.8% (inactive) |
| NC(=O)Cc1csc(Br)n1 | 12.9% (inactive) | 0.8% (inactive) | -6.2% (inactive) | -32.2% (inactive) | 15.4% (inactive) | 7.9% (inactive) |
| CCCCCCCCCCCCCCCC(=O)CCCCCCCCCCCCCCC | 21.1% (inactive) | -15.9% (inactive) | 6.35% (inactive) | -3.8% (inactive) | -0.95% (inactive) | 28.9% (inactive) |
| Cc1cccc(NC(=O)CSc2nnc(Cc3ccccc3)o2)c1 | -28.1% (inactive) | -16.3% (inactive) | -15.1% (inactive) | -39.2% (inactive) | -36.7% (inactive) | -28.2% (inactive) |
| CCOCCC(=O)O | 26.1% (inactive) | 6.3% (inactive) | -7% (inactive) | -5.3% (inactive) | 18.1% (inactive) | 6.15% (inactive) |
| COc1cccc(-c2nc3ccccc3c(=O)[nH]2)c1OC | 33.2% (inactive) | -16.6% (inactive) | 10.1% (inactive) | 18.1% (inactive) | 16.5% (inactive) | 19.9% (inactive) |

| Compound | growth inhibition [1] | growth inhibition [2] | growth inhibition [3] | growth inhibition [4] | growth inhibition [5] | growth inhibition [6] |
| --- | --- | --- | --- | --- | --- | --- |
| Brc1cc2c(cc1CC1CCCCO1)OCO2 (stereo not given) | -6.5% (inactive) | -17.1% (inactive) | 1.4% (inactive) | -61.9% (inactive) | -4.9% (inactive) | 0.85% (inactive) |
| O=C1c2ccccc2-c2ccc(N=Cc3cccs3)cc21 | 30.9% (inactive) | -5.65% (inactive) | -3.35% (inactive) | 9.4% (inactive) | 33.5% (inactive) | 11.7% (inactive) |
| C/C(=N\Nc1ccccc1)c1sc(-c2nc(C)c(/C(C)=N/Nc3ccccc3)s2)nc1C | 24.3% (inactive) | -3.2% (inactive) | 14.3% (inactive) | -29% (inactive) | 17.6% (inactive) | 25.2% (inactive) |
| O=CN(c1ccccc1)c1ccccc1 | 3.8% (inactive) | -2.4% (inactive) | -2.7% (inactive) | -15.4% (inactive) | -4.55% (inactive) | -23.6% (inactive) |
| CCCOc1cc2c(cc1C(C)c1ccc(OCC)c(C)c1)OCO2 (stereo not given) | -1.7% (inactive) | 0.75% (inactive) | -9.05% (inactive) | -94% (inactive) | -3.9% (inactive) | -5.1% (inactive) |
| CC(=O)N1CC(C)(C)c2c(C)c(O)c(C)c(C)c21 | -16.1% (inactive) | -22.3% (inactive) | -15.4% (inactive) | 17.1% (inactive) | 8.45% (inactive) | 0.3% (inactive) |
| CN(Cc1ccccc1)N=NCc1ccccc1 | 15.8% (inactive) | -15.8% (inactive) | -20.4% (inactive) | 3.35% (inactive) | 3.65% (inactive) | -9.7% (inactive) |
| CC1=C(OCCCl)C2CC1C1C(=O)N(c3ccccc3)C(=O)C21 (stereo not given) | -9.95% (inactive) | -29.1% (inactive) | -1.85% (inactive) | -0.4% (inactive) | -4.9% (inactive) | -4.75% (inactive) |
| CCCCCCCCCO | 13.7% (inactive) | -4.8% (inactive) | 19.9% (inactive) | 11.3% (inactive) | 12.8% (inactive) | 19.3% (inactive) |
| O=[N+]([O-])c1ccc(-c2cc3ccccc3nc2Cl)cc1 | 15.4% (inactive) | 12.1% (inactive) | 8.4% (inactive) | 5.55% (inactive) | 28.4% (inactive) | 17% (inactive) |
| CCOCCOCCOC12C(=O)C(Cl)=C(Cl)C(=O)C13C1CC2C(Cl)C13 (stereo not given) | 99.4% (active) | 99.5% (active) | 98.9% (active) | 98% (active) | 98.7% (active) | 98.2% (active) |
| O=C1CC2CCC(C1)S2 | -18.1% (inactive) | -28.6% (inactive) | -15.4% (inactive) | 16.1% (inactive) | -2.95% (inactive) | -33% (inactive) |
| O=[N+]([O-])c1cc(C(F)(F)F)ccc1S(=O)(=O)c1ccccc1 | 40.4% (inactive) | 8.5% (inactive) | 8.7% (inactive) | 13.7% (inactive) | 14.1% (inactive) | 17.6% (inactive) |
| Cc1cc(=O)n2c(n1)Nc1ccccc1C2 | 22.5% (inactive) | -26% (inactive) | 2.75% (inactive) | 1.65% (inactive) | 46.4% (inactive) | 6.8% (inactive) |
| CCOC(=O)N1c2ccccc2S(=O)(=O)c2ccccc21 | 40.5% (inactive) | -10.3% (inactive) | -26.4% (inactive) | -16.1% (inactive) | -22.9% (inactive) | -52.2% (inactive) |
| O=C(/C=C/NC(=O)OCc1ccccc1)OCc1ccccc1 | 9.35% (inactive) | -5.5% (inactive) | -0.9% (inactive) | 17.1% (inactive) | 3.55% (inactive) | 0.95% (inactive) |
| C=C1C(=O)O[C@@H]2[C@H]1CC[C@H](C)[C@@H]1CCC(=O)[C@@]21C | 10% (inactive) | -0.5% (inactive) | 3.35% (inactive) | 13.8% (inactive) | 12.8% (inactive) | 14.2% (inactive) |
